Screening data as filed in PubChem.
PfHsp40 rescue = rescue of PfHsp40-mediated yeast toxicity; growth rescue, % at 12.5 µM; hit rate 0.68% among 340,000; S. cerevisiae expressing PfHsp40, growth rescue, ATP luminescence; in the data active = growth rescue above about 28%, passing the limit was not always enough; inconclusive = no clear call, values can overlap the other calls;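 note: yeast W303a lacking pdr1 and pdr3 grown in galactose medium; growth measured after three days at 30 °C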
PrP 5UTR inh = inhibition of PrP 5' UTR reporter expression | cell-based PrP 5' UTR mRNA reporter, plate reader | inhibition, % (test concentration not listed) | hit rate 0.35% among 340,000 | AID 488862; in the data active = inhibition above about 52%; note: 0 = median of the neutral control wells
Mtb FBA inh = Mtb fructose-bisphosphate aldolase inhibition; purified M. tuberculosis FBA, fluorescence read-out; inhibition, % at 1 µM; hit rate 2.3% among 360,000; AID 588726;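 note: 0% = vehicle and 100% = reference inhibitor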
Target sequence (P9WQA3 whole entry, looked up): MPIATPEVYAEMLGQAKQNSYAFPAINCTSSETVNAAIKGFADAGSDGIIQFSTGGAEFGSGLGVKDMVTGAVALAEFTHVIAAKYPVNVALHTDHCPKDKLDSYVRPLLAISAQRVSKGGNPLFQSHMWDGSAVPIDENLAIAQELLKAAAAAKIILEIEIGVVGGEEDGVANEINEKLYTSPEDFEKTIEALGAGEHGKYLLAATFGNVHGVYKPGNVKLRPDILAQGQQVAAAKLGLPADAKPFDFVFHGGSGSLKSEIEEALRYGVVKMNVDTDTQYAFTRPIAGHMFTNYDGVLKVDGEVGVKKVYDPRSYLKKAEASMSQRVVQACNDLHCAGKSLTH
GDH-TPI counter-1 = inhibits GDH-TPI coupling enzymes, artifact for Mtb FBA screen; GDH-TPI coupled enzyme counterscreen, NADH absorbance; inhibition, % at 4.8 µM; hit rate 1.2% among 360,000; in the data active = inhibition above about 30%;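 note: 0% = DMSO wells and 100% = wells lacking the enzyme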
PrPC TRFRET = reduces human prion protein on the cell surface; hit rate 0.43% among 370,000; P04156; AID 720596; cell surface PrPC, TR-FRET read-out; inhibition, % at 13.8 µM; in the data active = inhibition above about 24%; note: 0% = median of the test wells and 100% = reference compound wells
BJeLR viability = BJeLR cell viability loss. BJeLR (HRASV12) viability, CellTiter-Glo ATP luminescence, 48 h. inhibition, % (concentration not given with the values). hit rate 0.17% among 300,000; in the data active = inhibition above about 50%; inconclusive = no clear call, values can overlap the other calls
Mtb FBA inh conf = confirmation of M. tuberculosis fructose-bisphosphate aldolase inhibitors; shares compounds with Mtb FBA inh; purified M. tuberculosis FBA, fluorescence read-out; inhibition, % at 1 µM; hit rate 78% among 5,600;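 note: 0% = vehicle wells and 100% = reference inhibitor wells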
GDH-TPI counter-2 = inhibits GDH-TPI coupling enzymes, flagging Mtb FBA hits; inhibition, % at 1 µM; AID 652141; shares compounds with Mtb FBA inh; GDH-TPI coupled enzyme counterscreen, fluorescence; hit rate 81% among 5,600; in the data active = inhibition above about 10%
An asterisk follows results filed as active; ? = inconclusive; . = no result shown; + = active, no number. Only some compounds are listed: those with a hit (about 4.5% of all), similar ones and a draw of the others. Cut-off read from the data, not from the text of the source, unless noted: active = inhibition above about 27%; inactive = the rest.

SMILES	PfHsp40 rescue	PrP 5UTR inh	Mtb FBA inh	GDH-TPI counter-1	PrPC TRFRET	BJeLR viability	Mtb FBA inh conf	GDH-TPI counter-2
COc1ccc(CCNc2cc(C)nc3c(-c4ccc(Cl)cc4)cnn23)cc1OC	-0.6	-12.0	33.9*	4.7	5.1	-2.5	41.8*	34.0*
COC(=O)c1cc(-c2ccc(OC)cc2F)nc2nc(SC)[nH]c(=O)c12	-1.1	-11.6	27.2*	17.0	-2.1	-12.6	+	+
CCNC(=O)/C(C#N)=C/c1c(N2CCN(C)CC2)nc2c(C)cccn2c1=O	-0.4	-8.2	58.7*	3.5	-5.8	-1.2	96.2*	73.0*
O=C(NC1CCCCC1)c1ccc2ccccc2c1O	.	.	27.9*	26.6	-4.2	.	4.9	-2.6
CSCCC(NC(=O)C1CCC(C)CC1)C(=O)NCCN1CCC(C)CC1 (stereo not given)	-1.0	-17.9	-5.2	-4.0	5.8	-20.4	.	.
COC(=O)c1cc(-c2ccc(OC)c(OC)c2)c2c(=O)[nH]c(=O)n(C)c2n1	-0.7	-10.0	3.6	16.4	-8.8	-7.0	.	.
CCOC(=O)c1c(-c2ccccc2)[nH]c2ccc(O)cc12	1.7	-9.2	39.6*	19.0	-0.2	0.9	54.8*	49.0*
c1ccc(-c2cc(-c3nc4ccccc4[nH]3)c3ccccc3n2)cc1	1.2	-1.9	60.3*	23.0	-6.5	5.8	68.7*	71.2*
Cc1ccccc1CNC(=O)c1ccccc1SCC(=O)NCc1ccco1	-0.3	-8.3	-1.5	1.1	-2.5	.	.	.
O=C(Nc1ccc2c(c1)C(=O)NC2=O)c1ccccc1Cl	1.6	-3.7	30.4*	12.2	-4.7	-5.0	6.8	-2.5
CCCCC(c1nnnn1CCOC)N1CCN(CC)CC1 (stereo not given)	1.2	-11.8	38.2*	8.7	-1.1	.	91.0*	61.8*
O=C(Nc1cccc(-c2nc3ccccc3s2)c1)c1cc(=O)c2ccccc2o1	-1.4	-24.3	-7.5	-2.6	-3.1	-16.5	.	.
Cc1cccc(C(=O)Nc2nc3ncccn3c2-c2ccc(F)cc2)c1	.	.	.	.	1.4	.	.	.
CCn1cc(/C=C(\NC(=O)c2ccccc2OC)C(=O)NCCCn2ccnc2)c2ccccc21	0.5	-17.9	-5.1	24.9	-3.8	0.6	.	.
Cc1ccc2nc(-c3cccc(S(=O)(=O)N4CCCC4)c3)cn2c1	-0.1	-38.5	3.5	10.6	1.5	-8.4	.	.
CC(C)c1cc(Cn2c3ccccc3c(=O)n2C(C)C)on1	.	.	102.9*	.	8.8	.	+	+
C[C@H]1C2CC(OC(=O)NCCCc3ccccc3)C(C2)[C@H]2CCCCN21 (stereo not given in full)	.	.	.	.	-5.1	.	.	.
C[C@H](O)[C@@H]1CN2CCc3c([nH]c4ccccc34)[C@@H]2C[C@@H]1N(C)C(=O)Nc1cc(Cl)cc(Cl)c1	.	.	1.4	10.3	-1.4	.	.	.
C=CCNc1oc(-c2cccc(Cl)c2)nc1C#N	-0.5	-16.8	3.2	-12.3	1.0	.	.	.
CCCCn1c(=O)[nH]c(=O)c2c1nc(-c1ccccn1)n2CC	0.9	-18.3	52.6*	4.5	-2.1	-8.0	32.6*	32.9*
CN(c1ccc(OCC(=O)Nc2ccc(S(N)(=O)=O)cc2)cc1)S(=O)(=O)c1ccc(F)cc1	-0.2	-24.5	2.6	-0.3	0.7	.	.	.
COc1cccc(CNS(=O)(=O)c2c(C)nc3scc(C)n3c2=O)c1	-0.3	-7.5	17.9	20.5	-0.5	7.8	.	.
CC(C)CNc1cccc2c1S(=O)(=O)N(Cc1cn(Cc3ccc(F)cc3)nn1)Cc1ccccc1O2	.	.	.	.	-2.1	.	.	.
CCN(CC)CCNS(=O)(=O)c1ccc2c3c(cccc13)C(=O)N2	0.3	-10.2	54.0*	8.6	-18.4	-8.2	61.2*	59.9*
COC(=O)[C@]12C[C@H](CC(=O)NCCc3ccccc3OC)C(=O)N(Cc3cccc4ccccc34)C1=C[C@H](C(C)(C)C)O[C@@H]2C	.	.	.	.	7.9	.	.	.
SMILES	PfHsp40 rescue	PrP 5UTR inh	Mtb FBA inh	GDH-TPI counter-1	PrPC TRFRET	BJeLR viability	Mtb FBA inh conf	GDH-TPI counter-2
Cc1cc(NC(c2cccnc2)c2ccc3cccnc3c2O)no1 (stereo not given)	?	25.8	-0.3	15.4	20.2	3.7	.	.
CC(=O)N(CCc1ccccc1C)Cc1cc2cc3c(cc2[nH]c1=O)OCO3	-0.3	-28.2	38.9*	11.0	-0.7	-7.7	187.1*	170.0*
COc1ccc(/C(C)=N\NC(=O)c2ccco2)cc1	.	.	.	.	-2.5	.	.	.
COc1cc(C(=O)Nc2ccccn2)cc(OC)c1OC	-2.0	-25.7	3.6	-2.5	-5.3	-1.6	.	.
C#CCOCCOCCOCCNc1nc(N2CCN(C(=O)[C@H](CCCCN)n3cc([C@@H](N)C(C)CC)nn3)CC2)nc(N2CCN(C(=O)[C@H](CCCCN)n3cc([C@@H](N)C(C)CC)nn3)CC2)n1 (stereo not given in full)	.	.	.	.	-2.9	.	.	.
COCc1cc(=O)n2[nH]c(-c3ccco3)cc2n1	-0.7	-20.1	33.6*	6.1	-6.1	-5.5	9.8	3.9
Cc1ccc(P(=O)(CSC(=N)N)c2ccc(C)cc2)cc1	-0.7	-14.8	2.7	1.2	-2.7	-4.0	.	.
Cc1ccc(S(=O)(=O)c2cc3c(=O)n4ccccc4nc3n(C)c2=N)cc1	-0.8	-16.6	39.6*	12.7	-2.2	-28.9	51.6*	41.8*
S=C(Nc1ccccc1Cl)N(Cc1cccnc1)Cc1ccco1	0.2	-4.1	-6.1	-0.6	-0.5	3.3	.	.
O=C(Nc1ccc(C(F)(F)F)cc1)OC1CC2CC1[C@H]1CCCCN1C2 (stereo not given in full)	.	.	.	.	2.7	.	.	.
O=S(=O)(NCc1cn2ccccc2n1)c1cccs1	0.9	-14.9	7.2	5.3	-0.1	3.5	.	.
Cc1c(OC(C)C(=O)NCC(O)c2ccccc2)ccc2c3c(c(=O)oc12)CCC3 (stereo not given)	-0.7	-1.8	28.8*	17.0	11.2	2.2	+	+
COc1ccc(-n2c(SCC(=O)N/N=C(/C)c3cccc(O)c3)nc3ccccc3c2=O)cc1	.	.	.	.	0.2	.	.	.
COc1ccc(-n2c(COc3ccccc3)nnc2SCC(=O)Nc2ccc3c(c2)OCCO3)cc1	.	.	.	.	1.7	.	.	.
Cc1ccc(-n2nc3ccc(N)cc3n2)cc1	1.0	-20.4	64.2*	20.4	-1.8	-2.2	39.4*	23.3*
COc1ccc(-c2cc(C(=O)NCCN3CCOCC3)c3ccccc3n2)cc1	0.3	-11.8	47.0*	17.7	-15.6	31.4	81.1*	93.1*
Cc1cc(=O)oc2cc(NC(=O)c3ccnn3C)ccc12	0.2	-71.2	31.9*	8.8	.	-4.0	+	+
COC(=O)C1=C(C)N(Cc2cccc(C(F)(F)F)c2)C(=NCc2ccc(C(F)(F)F)cc2)NC1c1cccc(F)c1 (stereo not given)	.	.	.	.	4.5	.	.	.
N=c1c(S(=O)(=O)c2ccccc2)cc2c(=O)n3ccccc3nc2n1Cc1ccco1	0.1	2.3	63.6*	18.9	-10.1	1.3	133.8*	96.6*
